Hits are enriched below; roughly 15% of the tested compounds scored in any of these assays.
Gal4-VP16 FLuc: counter-screen for ROR gamma inhibitors: Gal4-VP16 reporter. Drosophila S2 Gal4-VP16 UAS-luciferase, luminescence, 20 h. Potency, µM (highest dose often 53.6 µM), hits mostly inhibitors. actives 3.5% (n = 310,000). AID 2546;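 also: Gal4-VP16 expression switched on by copper sulfate through the metallothionein promoter; nearly all actives have a fitted effect of over 50% in size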
ELG1 DNA repair: ELG1-dependent DNA repair inhibition. actives 2.3% (n = 330,000). HEK293T ELG1-luciferase reporter, luminescence, 16 h; DNA damage induced by 5-fluorouridine. AID 504467. Potency, µM (top dose mostly 46.1 µM), actives largely listed as inhibitors; also: nearly all actives have a fitted effect of over 55% in size
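In this reporter screen, reduction of luminescence relative to DMSO vehicle indicated activity. Compounds and 5-fluorouridine were added together to 2,000 cells per well, incubated for 16 hr at 37 °C, then developed with ONE-Glo.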
12-LOX inh: blocks human arachidonate 12S-lipoxygenase; P18054; purified 12hLO, xylenol orange hydroperoxide absorbance; Potency, µM (doses to about 108 µM), most hits filed as inhibitors; actives 1.1% (n = 580,000); AID 1671190
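Hydroperoxide product was detected by ferrous iron/xylenol orange as the 573 to 405 nm absorbance ratio. Arachidonic acid at 40 uM (final) was turned over for 30 min at room temperature by 150 nM human 12hLO, pH 7.0 Hepes buffer, after 15 min compound preincubation.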
TDP1 cell noCPT: qHTS for Inhibitors of human tyrosyl-DNA phosphodiesterase 1 (TDP1): qHTS in cells in absence of CPT; DT40 Tdp1-/- hTDP1 cells, no CPT, ATP luminescence, 48 h; AID 686978, 2013; actives 15% (n = 420,000); Potency, µM (series often up to 46.2 µM), actives largely listed as inhibitors; also: nearly all actives have a fitted effect of over 55% in size
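Stably hTDP1-transfected Tdp1-null chicken DT40 cells were treated with library compounds minus camptothecin and grown for at least 48 hr at 37 °C, after which cellular ATP was quantified by luminescence.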
RORg inh: blocks mouse ROR gamma transcriptional activity; Potency, µM (series often up to 53.6 µM), usual class: inhibitors; P51450; actives 5.4% (n = 310,000); Drosophila S2 Gal4-RORgamma UAS-luciferase reporter, 20 h; AID 2551; also: nearly all actives have a fitted effect of over 60% in size
Target sequence (P51450 whole entry, looked up, the tested form may be a part): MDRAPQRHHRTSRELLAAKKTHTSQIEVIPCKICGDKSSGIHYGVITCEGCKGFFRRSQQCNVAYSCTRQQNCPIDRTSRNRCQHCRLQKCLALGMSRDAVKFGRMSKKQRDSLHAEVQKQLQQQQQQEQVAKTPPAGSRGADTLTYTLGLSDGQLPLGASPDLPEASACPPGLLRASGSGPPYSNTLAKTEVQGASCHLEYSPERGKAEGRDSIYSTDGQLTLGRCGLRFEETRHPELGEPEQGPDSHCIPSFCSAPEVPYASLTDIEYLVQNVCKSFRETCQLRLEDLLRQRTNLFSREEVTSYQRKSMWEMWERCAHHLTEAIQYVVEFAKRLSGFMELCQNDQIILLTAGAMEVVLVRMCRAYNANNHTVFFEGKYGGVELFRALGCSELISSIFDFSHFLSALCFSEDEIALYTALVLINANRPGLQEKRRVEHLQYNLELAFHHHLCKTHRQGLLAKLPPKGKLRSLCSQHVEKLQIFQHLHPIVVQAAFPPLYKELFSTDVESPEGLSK
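Compounds are pin-transferred onto Drosophila Schneider cells expressing a copper-inducible Gal4–ROR gamma transactivation domain fusion. After 1 hr, copper sulfate is added to 700 uM final; luciferase is read 20 hr later.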
DT40 TDP1 CPT: DT40-hTDP1 cell growth loss with CPT; chicken DT40 Tdp1-/-;hTDP1 cells + 20 nM CPT, ATP luminescence, 48 h; Potency, µM (series often up to 46.2 µM), hits mostly inhibitors; actives 12% (n = 420,000); also: nearly all actives have a fitted effect of over 55% in size
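Chicken DT40 Tdp1-/- cells complemented with human TDP1, 400 cells/well, exposed to compounds plus 20 nM camptothecin for at least 48 h at 37 C; viability read as ATP content by CellTiter-Glo luminescence.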
A number is an active result; n = inactive; u = inconclusive; x = no result given; [ ] = remark or other dose. Calls follow the shape of the dose curve; as a rule, active = well fitted curve in the direction sought with a large enough effect; inconclusive = small, poorly fitted or top-dose-only effect, or another doubt; inactive = no such curve, though single readings can be large; an effect the other way counts as inactive or inconclusive.

SMILES	Gal4-VP16 FLuc	ELG1 DNA repair	12-LOX inh	TDP1 cell noCPT	RORg inh	DT40 TDP1 CPT
CCc1ccc(NC(=O)CSc2ncnc3ccccc23)cc1	x	x	n	x	x	x
CCN1C(=O)/C(=C\C(=O)c2cccs2)c2cc(Br)ccc21	u	n	u	15µM	u	13µM
Oc1ccc(Cl)cc1CNCC1CCCCC1	x	u	u	u	x	14.6µM
COc1ccc(CCNC(=O)CSc2nc(Cl)nc3nc[nH]c23)cc1	x	x	n	x	x	x
Cc1ccc(CNC(=O)c2cccc(Nc3nc4ccccc4n4nnnc34)c2)cc1	x	x	n	10µM	x	21µM
CCCCNC(=O)CN1CCN(Cc2ccc3cc(OC)ccc3c2)CC1	n	n	u	18µM	n	u
O=C(O)C[C@@H]1CCN(C(=O)Nc2ccccc2)C[C@@H]1CCN1CCC(n2c(=O)[nH]c3ccccc32)CC1	x	x	n	x	x	x
CCOc1ccc(-c2[nH]ncc2-c2ccccc2OC)c(O)c1	x	x	n	x	x	x
CC(=O)c1cccc(NC(=O)c2c(F)c(F)c(F)c(F)c2F)c1	u	u	n	29µM	n	u
CC(=O)N1C[C@@H](C(=O)NCCc2ccc(Cl)cc2)[C@H](c2nc(C)no2)C1	x	x	n	x	x	x
Cc1c(C(=O)OC2CCCCC2)[nH]c2c1C(=O)CC(c1ccc(C(C)(C)C)cc1)C2 (centres undefined)	x	x	n	18.4µM	x	20.6µM
CCCCc1cc(=O)oc2cc(OCC(=O)NCc3ccncc3)ccc12	x	x	n	x	x	x
Cc1ccccc1NC(=S)NNC(=O)c1cccnc1	16µM	n	u	u	6.3µM	u
Cc1c(C(=O)NCc2coc(-c3cccs3)n2)cccc1[N+](=O)[O-]	x	x	n	x	x	x
O=C(Cc1ccc2ccccc2c1)NCCc1ccccn1	x	x	n	x	x	x
Cc1ccc(NC(=S)NC(NC(=O)c2ccccc2C)C(Cl)(Cl)Cl)c(C)c1 (centres undefined)	u	u	35µM	u	u	u
CC1=C(C(N)=O)C(c2ccc(Cl)cc2)n2nc(-c3cccc(C)c3)nc2N1 (centres undefined)	x	x	n	x	x	x
COc1ccccc1C(=O)NNC(=S)NC(=O)c1sc2ccccc2c1Cl	13µM	u	n	8.2µM	13µM	15µM
C=CCNC(=O)N1CCOC(CN(CC(C)C)C(=O)c2ccc(C)cc2)C1 (centres undefined)	x	x	n	x	x	x
CCOC(=O)C1(CCc2ccccc2)CCN(Cc2ccccn2)CC1	11µM	n	n	u	5µM	n
O=C(CC1=C2CCCCC2NC1=O)NC1CCCC1 (centres undefined)	x	x	n	x	x	x
CSC(C)C(=O)NC(CC(C)(C)C)c1ccc(F)cc1 (centres undefined)	x	x	n	x	x	x
Cc1cc(OCCn2cc(/C(N)=N/O)c3ccccc32)ccc1Cl	u	n	n	u	n	26µM
CC(C)NC(=S)N/N=C/c1ccc(C(C)(C)C)cc1	2.2µM	u	32µM	10µM	0.5µM	13µM
CCOC(=O)c1cccc(NC(=O)c2ccc3c(c2)OCO3)c1	n	u	n	12µM	n	15µM
SMILES	Gal4-VP16 FLuc	ELG1 DNA repair	12-LOX inh	TDP1 cell noCPT	RORg inh	DT40 TDP1 CPT
COc1ccc(C2=CC(c3cccc(C)c3)n3nnnc3N2)cc1 (centres undefined)	x	x	n	16.4µM	x	u
CC(C)c1nc2sc3ccccc3c(=O)c2c(=O)n1Cc1ccccc1	n	u	n	15µM	n	16µM
Cc1ccc(C23CC4CC(CC(Cl)(C4)C2)C3)cc1[N+](=O)[O-]	x	x	n	x	x	x
COc1ccc(/C=C/C(=O)Nc2ccccc2C(=O)O)cc1OC	7.9µM	u	n	u	3.5µM	n
COc1ccc(Oc2coc3cc(OC(=O)c4ccc(Br)cc4)ccc3c2=O)cc1	x	x	n	x	x	x
Cc1ccc(Nc2nnc(SC3CCOC3=O)s2)c(C)c1 (centres undefined)	n	n	n	n	n	n
CCOc1ccc(NC(=O)c2ccccc2NC(=O)CNC2CCCC(C)C2C)cc1 (centres undefined)	x	n	n	7.3µM	x	15µM
CN(C(=O)COC(=O)c1ccc([N+](=O)[O-])cc1)c1ccccc1	n	n	n	n	n	n
CC(C)NC(=O)COc1ncnc2ccc(Br)cc12	x	x	n	x	x	x
COc1ccc(C2C(C(=O)c3ccccc3)=C(C)Nc3nc4ccccc4n32)c(OC)c1 (centres undefined)	n	u	n	u	6.31µM	u
O=C(O)COCc1ccccc1Cl	x	x	n	x	x	x
Cc1cc(C(=O)Nc2ccc(Cl)cc2)c(C)n1-c1ccccc1	u	u	n	n	u	n
Cc1nn(-c2nc3ccccc3o2)c2c1C(c1ccc(C(F)(F)F)cc1)CC(=O)N2 (centres undefined)	x	x	n	x	x	x
Cc1ccc(-c2cc(C(=O)N3CCOC(C)C3)n[nH]2)s1 (centres undefined)	x	x	n	x	x	x
COc1ccc(OCCNC(=O)c2ccccc2OCC(=O)Nc2ccc(NC(C)=O)cc2)cc1	n	16µM	n	15µM	n	18µM
Cc1ccccc1NC(=O)C(=Cc1ccc(C(=O)O)cc1)C(=O)Nc1ccccc1C	u	12µM	n	8.2µM	7.9µM	9.2µM
O=C(c1ccc(Cn2cc(Br)cn2)o1)N1N=C(C(F)F)CC1(O)C(F)F (centres undefined)	n	n	n	u	11.2µM	20µM
CCOC(=O)c1c(NC(=O)CSc2cn(CCNC(=O)c3ccccc3F)c3ccccc23)sc2c1CCCC2	x	x	n	16µM	x	16µM
CCCCCc1c(CC)ncn1CCc1ccccc1OC	x	x	n	2.9µM	x	4.6µM
COc1ccc(OC2CN(C(=O)c3ccccc3F)C2)cc1	x	x	n[6.33 µM]	x	x	x
Fc1ccc(N2CCN(c3ncnc4c3nnn4Cc3ccccc3Cl)CC2)cc1	x	x	n	15µM	x	u
Cc1cccc(N2CCN(C(=O)c3cc4c(=O)n(C)c5ccccc5c4s3)CC2)c1C	x	x	n	5.8µM	x	u
Cc1ccc(/C(COc2ccc3c(C)c(Cc4ccccc4)c(=O)oc3c2C)=N\O)cc1	x	x	n	x	x	x

Assay outcomes deposited in PubChem by National Center for Advancing Translational Sciences (NCATS).
